Results filed as inconclusive are left out. Activity calls are given as the source filed them. Unless noted, the call rests on the fitted dose curve; in most records, active means well fitted curve in the direction sought with a large enough effect; inconclusive means small, poorly fitted or top-dose-only effect, or another doubt; inactive means no such curve, though single readings can be large; an effect the other way counts as inactive or inconclusive.
How the values were obtained:
[1] = P-glycoprotein substrates identified in KB-8-5-11 adenocarcinoma cell line, qHTS therapeutic library screen (AID 1346987); further: nearly all actives have a fitted effect of over 65% in size; further: potency means the concentration at half of the fitted maximal effect; on activity change, negative = cytotoxicity: on the % scale 0 is the no-effect control and ±100 the full control effect
Procedure, shortened: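 Steps: plate 500 KB-8-5-11 cells/well in DMEM + 10% FCS (colchicine removed); pin compounds in dose-response; incubate 72 h, 37 degree C, 5% CO2; add CellTiter-Glo, 5 min; read luminescence.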

[2] = system: Zika virus NS2B-NS3 protease (unlinked complex); assay: Primary screen GU Rhodamine qHTS for Zika virus inhibitors: Unlinked NS2B-NS3 protease assay (AID 1347159); further: nearly all actives have a fitted effect of over 60% in size; further: potency means the concentration at half of the fitted maximal effect; on activity change, negative = inhibition: on the % scale 0 is the no-effect control and ±100 the full control effect
Procedure, shortened: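 Percent inhibition derives from the 15-min fluorescence change (ex 480, em 540 nm), normalized to no-enzyme and no-inhibitor wells. Reactions contained 25 nM NS2B-NS3 complex and 1.5 microM substrate in 10 mM Tris-HCl pH 8.0.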

[3] = Primary qHTS for inhibitors of nuclear receptor binding SET domain protein 2 (NSD2) in an isogenic RCH-ACV NSD2 p.E1099K mutant (9B) (AID 1645876); further: nearly all actives have a fitted effect of over 70% in size; further: potency means the concentration at half of the fitted maximal effect
[4] = Primary qHTS for inhibitors of nuclear receptor binding SET domain protein 2 (NSD2) in an RCH-ACV wild type WT cells (2C) (AID 1645877); further: nearly all actives have a fitted effect of over 70% in size; further: potency means the concentration at half of the fitted maximal effect
HEK293 = assay: Cytotoxic Profiling of Annotated Libraries Using Quantitative High-Throughput Screening (AID 1296008); settings: Five cell lines viability, CellTiter-Glo ATP luminescence, 48-72 h; max response: stronger effect = lower value; further: nearly all actives have a fitted effect of over 60% in size; further: potency means the concentration at half of the fitted maximal effect; on max response: on the % scale 0 is the no-effect control and ±100 the full control effect
Procedure, shortened: (§1)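 Cytotoxicity was measured as CellTiter-Glo ATP luminescence, read after 10 min at room temperature. Compound treatment of the cells lasted 48 or 72 hr at 37 degrees Celsius in a qHTS format.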

KB-3-1 = assay: as above; settings: Five cell lines viability, CellTiter-Glo ATP luminescence, 48-72 h; max response: stronger effect = lower value
Procedure, shortened: as §1

NIH3T3 = assay: qHTS assay to identify novel small-molecules to repurpose for Merkel cell carcinoma treatment (AID 1296009); settings: MCC and control cell lines, CellTiter-Glo viability, 72 h; at 44.8 µM (top of the series) unless noted; further: nearly all actives have a fitted effect of over 60% in size
Procedure, shortened: (§2)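 72 hr, 37 degree celsius; NPC 8-pt / MIPE 11-pt dose response; compound pinned in DMSO; CellTiter-Glo, 10 min RT, luminescence; normalized to no-cell and DMSO controls.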

HeLa = assay: Primary qHTS to identify gynecologic anti-cancer compounds using libraries of approved drugs and bioactive compounds (AID 1345084); settings: Gynecologic cancer cell panel viability, ATPlite luminescence, 48 h; series mostly up to 57.5 µM; further: nearly all actives have a fitted effect of over 55% in size; further: potency means the concentration at half of the fitted maximal effect
Procedure, shortened: (§3)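 Five-concentration response, 48 h; readout is ATP-driven luciferase luminescence.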

SKOV3 = assay: as above; settings: Gynecologic cancer cell panel viability, ATPlite luminescence, 48 h; series mostly up to 57.5 µM
Procedure, shortened: as §3

[5] = P-glycoprotein substrates identified in KB-3-1 adenocarcinoma cell line, qHTS therapeutic library screen (AID 1346986); further: nearly all actives have a fitted effect of over 60% in size
Procedure, shortened: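 Cells seeded 500/well in DMEM/10% FCS; compounds pinned in dose-response; 72 h incubation; CellTiter-Glo added, 5 min, luminescence. KB-8-5-11 run ±tariquidar to test reversal of P-gp resistance.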

[6] = molecular target: Cytochrome P450 2D6 (Homo sapiens) (UniProt P10635); assay: Cytochrome P450 family 2 subfamily D member 6 (CYP2D6) small molecule antagonists: luciferase biochemical (cell-free) qHTS assay (AID 1645840; active means well fitted curve in the direction sought with a large enough effect in the repeat runs; an effect the other way counts as inactive or inconclusive; further: nearly all actives have a fitted effect of over 55% in size; further: potency means the concentration at half of the fitted maximal effect)
Procedure, shortened: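 P450-Glo luminescent screen: recombinant CYP2D6 enzyme–proluciferin substrate mix preincubated with compound 10 min at room temperature, then NADPH regeneration added for 1 h at room temperature. Detection reagent added for 20 min; luciferin light read as relative luminescence units.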

[7] = molecular target: Cytochrome P450 2C9 (Homo sapiens) (UniProt P11712); assay: Cytochrome P450 family 2 subfamily C member 9 (CYP2C9) small molecule antagonists: luciferase biochemical (cell-free) qHTS assay (AID 1645842; active means well fitted curve in the direction sought with a large enough effect in the repeat runs; an effect the other way counts as inactive or inconclusive; further: nearly all actives have a fitted effect of over 55% in size; further: potency means the concentration at half of the fitted maximal effect)
Procedure, shortened: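 Luminescence, after 20 min with luciferin detection reagent, reflected CYP2C9 turnover during a 1 h NADPH-driven reaction at 37C. Enzyme-substrate mix contained 0.4% bovine serum albumin and was preincubated with compound 10 min at room temperature.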

HaCat [8] = assay: Cytotoxic Profiling of Annotated Libraries Using Quantitative High-Throughput Screening (AID 1296008); settings: Five cell lines viability, CellTiter-Glo ATP luminescence, 48-72 h; max response: stronger effect = lower value; further: nearly all actives have a fitted effect of over 60% in size; further: potency means the concentration at half of the fitted maximal effect; on max response: on the % scale 0 is the no-effect control and ±100 the full control effect
Procedure, shortened: as §1

HACAT [9] = assay: qHTS assay to identify novel small-molecules to repurpose for Merkel cell carcinoma treatment (AID 1296009); settings: MCC and control cell lines, CellTiter-Glo viability, 72 h; at 44.8 µM (top of the series) unless noted; further: nearly all actives have a fitted effect of over 60% in size
Procedure, shortened: as §2

CRL-7250 = normal cell line; assay: as above; settings: MCC and control cell lines, CellTiter-Glo viability, 72 h; series mostly up to 92 µM
Procedure, shortened: as §2

[10] = molecular target: Catechol O-methyltransferase (Homo sapiens) (UniProt P21964); assay: Confirmatory Screen for Target Class Profiling of Small Molecule Inhibitors of Methyltransferases (AID 1745852); settings: MTase-Glo luminescence, SAH detection, recombinant enzyme; measured here: COMT max response; stronger effect = lower value
[11] = molecular target: Guanidinoacetate N-methyltransferase (Homo sapiens) (UniProt Q14353); assay: as above; settings: activity change, negative = inhibition: at 57.3 µM (top of the series) unless noted
[12] = molecular target: Nicotinamide N-methyltransferase (Homo sapiens) (UniProt P40261); assay: as above; settings: MTase-Glo luminescence, SAH detection, recombinant enzyme; measured here: NNMT max response; stronger effect = lower value
[13] = molecular target: Phenylethanolamine N-methyltransferase (Homo sapiens) (UniProt P11086); assay: as above; settings: MTase-Glo luminescence, SAH detection, recombinant enzyme; measured here: PNMT max response; stronger effect = lower value
Phenylethanolamine N-methyltransferase (Homo sapiens), sequence (P11086 whole entry, looked up): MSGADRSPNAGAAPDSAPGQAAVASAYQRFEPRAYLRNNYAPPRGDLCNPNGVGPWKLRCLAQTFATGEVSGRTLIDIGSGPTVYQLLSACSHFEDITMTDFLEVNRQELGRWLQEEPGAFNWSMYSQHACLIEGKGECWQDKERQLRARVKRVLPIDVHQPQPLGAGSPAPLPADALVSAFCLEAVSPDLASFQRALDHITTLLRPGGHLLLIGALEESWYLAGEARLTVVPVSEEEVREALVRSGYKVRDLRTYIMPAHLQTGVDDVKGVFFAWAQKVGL

Cytochrome P450 2D6 (Homo sapiens), sequence (P10635 whole entry, looked up): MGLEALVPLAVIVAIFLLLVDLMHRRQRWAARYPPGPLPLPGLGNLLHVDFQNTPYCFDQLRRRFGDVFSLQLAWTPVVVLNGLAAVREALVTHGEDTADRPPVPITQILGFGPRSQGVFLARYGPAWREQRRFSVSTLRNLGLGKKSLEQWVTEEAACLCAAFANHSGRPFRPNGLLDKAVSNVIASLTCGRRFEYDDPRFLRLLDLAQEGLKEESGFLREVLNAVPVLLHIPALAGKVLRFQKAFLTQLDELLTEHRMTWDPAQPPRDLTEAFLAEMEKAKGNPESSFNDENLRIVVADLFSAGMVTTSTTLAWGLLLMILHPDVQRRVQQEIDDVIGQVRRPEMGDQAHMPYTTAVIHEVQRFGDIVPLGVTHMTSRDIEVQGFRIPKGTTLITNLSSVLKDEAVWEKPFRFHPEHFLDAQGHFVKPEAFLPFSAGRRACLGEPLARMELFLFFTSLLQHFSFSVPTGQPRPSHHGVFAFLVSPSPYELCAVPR
Cytochrome P450 2C9 (Homo sapiens), sequence (P11712 whole entry, looked up): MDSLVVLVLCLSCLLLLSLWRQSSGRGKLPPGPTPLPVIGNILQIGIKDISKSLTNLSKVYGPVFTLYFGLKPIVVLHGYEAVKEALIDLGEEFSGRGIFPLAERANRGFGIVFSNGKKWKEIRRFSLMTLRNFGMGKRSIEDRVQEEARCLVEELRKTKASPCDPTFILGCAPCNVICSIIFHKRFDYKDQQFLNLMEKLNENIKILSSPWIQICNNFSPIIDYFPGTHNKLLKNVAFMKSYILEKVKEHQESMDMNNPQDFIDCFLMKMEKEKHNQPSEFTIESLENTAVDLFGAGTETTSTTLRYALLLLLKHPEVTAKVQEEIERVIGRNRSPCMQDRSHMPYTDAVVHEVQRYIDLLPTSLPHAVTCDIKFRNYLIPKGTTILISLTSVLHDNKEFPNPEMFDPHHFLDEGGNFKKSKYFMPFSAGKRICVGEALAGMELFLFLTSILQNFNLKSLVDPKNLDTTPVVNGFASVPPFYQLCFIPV
Nicotinamide N-methyltransferase (Homo sapiens), sequence (P40261 whole entry, looked up): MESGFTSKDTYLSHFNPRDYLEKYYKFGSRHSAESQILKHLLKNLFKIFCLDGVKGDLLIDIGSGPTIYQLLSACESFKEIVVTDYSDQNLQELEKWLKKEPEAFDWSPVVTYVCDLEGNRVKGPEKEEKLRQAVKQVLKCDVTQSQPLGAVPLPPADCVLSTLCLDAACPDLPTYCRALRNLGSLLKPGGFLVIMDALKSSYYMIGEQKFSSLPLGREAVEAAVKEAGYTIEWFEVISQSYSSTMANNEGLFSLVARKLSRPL
Catechol O-methyltransferase (Homo sapiens), sequence (P21964 whole entry, looked up): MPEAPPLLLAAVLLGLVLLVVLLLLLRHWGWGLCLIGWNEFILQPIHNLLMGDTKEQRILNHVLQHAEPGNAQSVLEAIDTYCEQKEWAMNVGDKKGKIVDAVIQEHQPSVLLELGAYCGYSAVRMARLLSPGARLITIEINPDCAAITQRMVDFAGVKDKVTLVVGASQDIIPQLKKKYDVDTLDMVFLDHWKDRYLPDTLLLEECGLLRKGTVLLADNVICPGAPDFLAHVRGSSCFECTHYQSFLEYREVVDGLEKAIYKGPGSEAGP

COC1CCCC(C)OC(=O)Cc2cc(O)cc(O)c2C(=O)C1 (stereo not given)
inactive: Potency [2]
active: Potency [1] 4.04 µM | Potency [3] 2.84 µM | Potency [4] 3.19 µM | Potency (HEK293) 3.6 µM | Potency (KB-3-1) 4.04 µM

CN(C)[C@@H]1C(=O)C(C(N)=O)=C(O)[C@@]2(O)C(=O)C3=C(O)c4c(O)ccc(Cl)c4[C@@](C)(O)C3C[C@@H]12 (stereo not given in full)
inactive: Potency [1] | Potency [2] | Potency [3] | Potency [4] | max response (HEK293) 0.697% | max response (KB-3-1) -13.4% | outcome (NIH3T3) | Potency (HeLa) | Potency (SKOV3)

C[C@]12CC[C@H](O)C[C@@H]1CC[C@@H]1[C@@H]2CC[C@]2(C)[C@@H](C3=CC(=O)OC3)CC[C@]12O
active: Potency [1] 11.4 µM | Potency [3] 2.84 µM | Potency [4] 4.5 µM | Potency (HEK293) 5.08 µM

CCCCCCC1C(=O)O[C@H](C)[C@H](NC(=O)c2cccc(NC=O)c2O)C(=O)O[C@@H](C)[C@@H]1OC(=O)CC(C)C (stereo not given in full)
active: Potency [2] 6.31 µM | Potency [3] 0.0115 µM | Potency (HEK293) 0.164 µM | Potency (SKOV3) 0.794 µM

O=S(=O)(c1ccccc1F)N1CCOc2c(N3CCNCC3)cccc21
active: Potency [7] 9.52 µM
inactive: Potency [5] | Potency [1] | Potency [2] | Potency [6] | outcome (HaCat [8]) | outcome (KB-3-1) | outcome (HACAT [9]) | Potency (HeLa) | Potency (SKOV3)

CC12Cc3cn[nH]c3C=C1CCC1C2CCC2(C)C1CCC2(C)O (stereo not given)
inactive: max response (HaCat [8]) -0.609% | Potency (CRL-7250) | Potency (HeLa) | Potency (SKOV3)

O=C(N[C@H]1CN2CCC1CC2)c1cc2cccc(Cl)c2s1
inactive: Potency [2] | Potency [7] | max response (HaCat [8]) -4.19% | max response (KB-3-1) 2.28% | Potency (SKOV3)
active: Potency [6] 16.9 µM

CC1(C)C(=O)N(c2ccc(C#N)c(C(F)(F)F)c2)C(=S)N1c1ccc(C(N)=O)c(F)c1
inactive: Potency [1] | Potency [2] | Potency [6] | Potency [3] | Potency [4] | outcome (HaCat [8]) | max response (KB-3-1) -16.1% | outcome (HACAT [9]) | Potency (HeLa) | Potency (SKOV3)
active: Potency [7] 19 µM

Cc1cccc(NC(=O)NC2N=C(c3ccccc3)c3ccccc3N(CC(=O)c3ccccc3C)C2=O)c1 (stereo not given)
inactive: Potency [1] | Potency [6] | outcome (HaCat [8]) | max response (KB-3-1) 7.53% | outcome (HACAT [9]) | outcome (NIH3T3) | Potency (HeLa) | Potency (SKOV3)

CC(=O)C1CCC2C3CCC4C[C@@H](O)CCC4(C)C3CCC12C (stereo not given in full)
inactive: Potency [2] | max response (HaCat [8]) -9.42% | outcome (NIH3T3) | Potency (HeLa)

COC(=O)C12C(=O)C(C)(O)C(=O)C1(C)C(C)=CC1C3(C=O)CCC(OC(C)=O)C(C)(C)C3CCC12C (stereo not given)
inactive: Potency [1] | max response (HaCat [8]) -17.3% | max response (KB-3-1) 6.36% | Potency (HeLa) | Potency (SKOV3)

Cc1c(N[C@@H](c2nnc(-c3ccc(C#N)cc3)o2)[C@H](C)O)ccc(C#N)c1Cl
inactive: Potency [1] | max response (HaCat [8]) -11% | Potency (CRL-7250) | Potency (HeLa) | Potency (SKOV3)

CN1C(=O)C(Cc2ccc3ccccc3c2)N=C(c2ccc(O)cc2)c2cc(Cl)ccc21 (stereo not given)
active: Potency [6] 10.7 µM
inactive: Potency [2] | outcome (HaCat [8]) | max response (KB-3-1) -24.1% | outcome (HACAT [9]) | Potency (HeLa) | Potency (SKOV3)

c1ccc(C2(c3ccccc3)OC[C@@H]([C@H]3CCCCN3)O2)cc1
inactive: Potency [2] | max response (HaCat [8]) 4.38% | max response (KB-3-1) -9.58% | Potency (HeLa) | Potency (SKOV3)
active: Potency [6] 0.849 µM

Oc1ccc2c(c1)C13CCCC[C@H]1[C@@H](C2)N(CC1CCC1)CC3
inactive: outcome (HaCat [8]) | max response (KB-3-1) -12.4% | outcome (HACAT [9]) | Potency (HeLa)
-7.63%: activity [10]
-7.17%: activity [13]
-13.8%: activity [12]
active: Potency [3] 23 µM | Potency [4] 23 µM
-6.87%: activity change, negative = inhibition [11]

CCOP(=O)(OCC)Oc1ccc2c(C)cc(=O)oc2c1
inactive: Potency [4] | max response (HaCat [8]) -15.5% | max response (KB-3-1) -1.13% | Potency (HeLa) | Potency (SKOV3)

COC(=O)[C@@]1(C)C(=O)C=C[C@]2(C)c3c(O)cc(C(C)C)cc3[C@H](O)[C@@H](OC(C)=O)C12 (stereo not given in full)
inactive: Potency [1] | Potency [2] | outcome (HaCat [8]) | Potency (CRL-7250) | outcome (HACAT [9]) inactive [at 17.4 µM] | Potency (HeLa) | Potency (SKOV3)

C[C@H]1CC[C@@H]2[C@@H](C)[C@H]3[C@H](C[C@H]4[C@@H]5CC=C6CC(O[C@@H]7O[C@H](CO)[C@@H](O)[C@H](O[C@@H]8O[C@H](CO)[C@@H](O)[C@H](O)[C@H]8O)[C@@H]7O[C@@H]7O[C@@H](C)[C@H](O)[C@@H](O)[C@H]7O)CC[C@]6(C)[C@H]5CC[C@]34C)N2C1 (stereo not given in full)
inactive: outcome [1] inactive [at 9.29 µM] | Potency [2] | max response (HaCat [8]) -13.1% | max response (KB-3-1) 2.33% | outcome (NIH3T3) inactive [at 9.27 µM] | activity change, negative = cytotoxicity (HeLa) 8.23% [at 11.6 µM]

CN=C(NS(=O)(=O)c1ccc(Cl)cc1)N1C[C@H](c2ccccc2)C(c2ccc(Cl)cc2)=N1
inactive: Potency [2] | Potency [6] | max response (HaCat [8]) -7.89% | Potency (CRL-7250) | Potency (HeLa) | Potency (SKOV3)

CN1C(=O)[C@]23CC4C(C)(C)[C@@]5(C[C@@]41CN2CC[C@@]3(C)O)C(=O)Nc1c5ccc2c1OC=CC(C)(C)O2 (stereo not given in full)
inactive: Potency [1] | Potency [3] | Potency [4] | max response (HaCat [8]) -7.56% | max response (KB-3-1) 1.88% | Potency (SKOV3)
active: Potency [2] 7.08 µM

From PubChem BioAssay (NCATS)
